# Assay outcomes as filed in PubChem.
# BCR signal inh: inhibitors of chronic active B-cell receptor signaling. ABC-DLBCL IkBa-CBG/CBR reporter, luminescence ratio, 4 h. Potency, µM (series often up to 46.1 µM), actives largely listed as inhibitors. hit rate 0.05% among 340,000. AID 493014; active means well fitted inhibition curve with a large enough effect in the signal ratio, with a control signal flat, not every such curve was filed as active; inconclusive means small, poorly fitted or top-dose-only effect, or effect the other way, or a change in a side signal; the % refers to the signal ratio
#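 Compounds up to 46 uM were incubated four hours with TMD8 cells whose green CBG68 luciferase is fused to IkappaBalpha; red CBR luminescence normalised the signal, and concentration-effect curves were fitted to fusion, red and ratio data.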
# 12-LOX inh: ALOX12 (human) lipoxygenase inhibition | purified 12hLO, xylenol orange hydroperoxide absorbance | Potency, µM (titrated, usually from 108 µM), actives largely listed as inhibitors | hit rate 1.1% among 580,000
#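 Hydroperoxide product was detected by ferrous iron/xylenol orange as the 573 to 405 nm absorbance ratio. Arachidonic acid at 40 uM (final) was turned over for 30 min at room temperature by 150 nM human 12hLO, pH 7.0 Hepes buffer, after 15 min compound preincubation.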
# GRP78 ERSR act: induces the endoplasmic reticulum stress response in human glioma cells. U87-MG GRP78 promoter luciferase reporter, 16 h. AID 602332. hit rate 0.02% among 420,000. Potency, µM, actives largely listed as activators; further: series mostly up to about 76 µM; nearly all actives have a fitted effect of over 35% in size
#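 Stably transfected U87-MG human glioma cells carrying a GRP78-based luminescent sensor were seeded at 1000 cells/well, pin-dosed with compounds and incubated 16 h. Luciferase reagent was then added, and end-point luminescence was read after 10 min at room temperature.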
# Apoferritin bind: candidate novel general anesthetic via apoferritin binding | apoferritin/1-aminoanthracene competitive binding, fluorescence | P02791 | hit rate 0.074% among 350,000 | Potency, µM (series often up to 77.5 µM), actives largely listed as inhibitors | AID 485281; further: nearly all actives have a fitted effect of over 20% in size
# Target sequence (P02791 2-175 limits assumed): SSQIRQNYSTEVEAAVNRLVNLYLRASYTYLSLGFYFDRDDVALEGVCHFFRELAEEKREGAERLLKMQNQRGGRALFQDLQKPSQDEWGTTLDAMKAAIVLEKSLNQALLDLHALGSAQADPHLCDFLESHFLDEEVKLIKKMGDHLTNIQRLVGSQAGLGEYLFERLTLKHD
#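 In PBS, apoferritin at 10 uM is loaded with 1-AMA from a 50% saturated solution. After 10 min of compound exposure at ambient temperature, reduced 535 nm fluorescence indicates probe displacement.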
# Numbers stand for hits; – = inactive; ? = inconclusive; · = not tested or not shown; [ ] = remark or other dose. This is a sample that favours compounds with a hit; in the whole collection about 1.1% have one here. Unless noted, the call rests on the fitted dose curve; in most records, active means well fitted curve in the direction sought with a large enough effect; inconclusive means small, poorly fitted or top-dose-only effect, or another doubt; inactive means no such curve, though single readings can be large; an effect the other way counts as inactive or inconclusive.
SMILES,BCR signal inh,12-LOX inh,GRP78 ERSR act,Apoferritin bind
COC(=O)Cc1cc(=O)n2[nH]c(C)nc2n1,?,–,–,–
COc1ccc(C(C[N+](=O)[O-])c2c(-c3ccccc3)cc3ccccn23)c(OC)c1 (configuration not stated),?,1.6µM,?,–
O=C(CSCc1ccc(Cl)cc1)Nc1ccc(O)cc1C(=O)O,?,6.3µM,–,–
COc1cc(Cl)ccc1C(=O)N[C@@H]1CN(c2ncccn2)C[C@H]1CN(C)C,·,–,·,·
COc1ccc(Cl)cc1C(=O)N1CCC2(CC1)NC(=O)N(c1ccccc1Cl)N2,·,1.78µM,·,·
COc1ccc(NC2CC(=O)N(C(C)C)C2=O)cc1 (configuration not stated),–,4µM,–,–
CCOC(=O)Nc1ccc(NS(=O)(=O)c2cc(F)ccc2F)cc1,·,–,·,·
Nc1nc(Cl)nc(NCc2ccccc2)c1[N+](=O)[O-],·,–,·,·
CC12CC3CC(C)(C1)CC(C(=O)NC(=S)N1CCCCC1)(C3)C2,–,25µM,–,?
Cc1ccc2sc(/C=C/c3ccc(C#N)cc3)nc2c1,·,–,·,·
O=C(NNC(=S)NC(=O)c1ccc(Br)cc1)c1cccc([N+](=O)[O-])c1,–,40µM,–,–
O=C1CCCC2=C1C(c1ccccc1Cl)CC(=O)N2c1ccc(F)cc1F (configuration not stated),·,–,·,·
CC(=O)C1=C(O)C(=O)N(c2ccccn2)C1c1ccc(C)cc1 (configuration not stated),–,–,–,–
N#CC1(C(=O)Nc2cnc3ccccc3c2)CCCC1,·,–,·,·
COc1ccc(-c2cn[nH]c2-c2ccc(OCCN3CCCCC3)cc2O)cc1,·,–,·,·
COc1ccc(S(=O)(=O)Nc2cc(-c3c(O)ccc4ccccc34)c(O)c3ccccc23)cc1,·,8.6µM,·,·
